PubChem BioAssay AID540275 (National Center for Advancing Translational Sciences (NCATS), 2011)
The whole screen tested about 320,000 compounds, of which about 620 (0.19%) were called active. Inconclusive results (about 6%) are left out. Cut-off read from the data, not from the text of the source: active = activation above about 80%; inconclusive = between about 30% and that limit; inactive = weaker than that. The entries come from a sample that favours actives as a whole.

target: Transient receptor potential cation channel subfamily V member 1 (Homo sapiens) (UniProt Q8NER1); assay: HTS Assay for Compounds that Act as Agonists of the Vanilloid Receptor 1; details: TRPV1-expressing cells, Fluo-8 calcium influx, agonist mode; at 8.33 µM; stronger effect = higher value; note: 0% is about no effect
Sequence (Q8NER1 whole entry, looked up): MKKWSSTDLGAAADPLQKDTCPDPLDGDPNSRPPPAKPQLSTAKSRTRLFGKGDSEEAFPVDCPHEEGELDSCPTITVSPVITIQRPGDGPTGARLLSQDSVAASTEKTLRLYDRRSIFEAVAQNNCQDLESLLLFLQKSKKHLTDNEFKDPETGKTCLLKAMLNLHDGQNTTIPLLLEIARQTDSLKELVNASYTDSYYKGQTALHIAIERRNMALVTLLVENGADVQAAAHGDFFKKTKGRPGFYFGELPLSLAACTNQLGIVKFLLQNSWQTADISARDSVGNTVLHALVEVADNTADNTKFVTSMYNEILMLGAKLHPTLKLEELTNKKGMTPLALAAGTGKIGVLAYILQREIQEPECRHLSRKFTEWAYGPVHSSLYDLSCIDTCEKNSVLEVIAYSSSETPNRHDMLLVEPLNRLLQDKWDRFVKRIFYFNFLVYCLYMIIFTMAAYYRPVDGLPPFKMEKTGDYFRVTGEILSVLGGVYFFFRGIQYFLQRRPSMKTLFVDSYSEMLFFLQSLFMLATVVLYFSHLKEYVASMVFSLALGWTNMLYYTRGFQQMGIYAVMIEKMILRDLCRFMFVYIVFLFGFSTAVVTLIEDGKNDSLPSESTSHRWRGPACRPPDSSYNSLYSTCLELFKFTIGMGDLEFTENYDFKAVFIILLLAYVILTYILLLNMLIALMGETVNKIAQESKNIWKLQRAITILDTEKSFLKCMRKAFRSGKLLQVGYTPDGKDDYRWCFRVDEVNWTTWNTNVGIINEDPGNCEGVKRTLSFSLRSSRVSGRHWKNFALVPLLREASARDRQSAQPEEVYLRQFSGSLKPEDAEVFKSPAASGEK
Description: The transient receptor potential ion channel, family V, number 1, (TRPV1) is one of the most important molecular transducers of painful stimuli and a potential target for analgesic drug development. Although recent clinical trials with orthosteric antagonists have not produced a successful drug because of a hyperthermia side effect and their tendency to block thermal noxious pain, this ion channel is undeniably well placed in the pain pathway, and the idea of blocking pain signals before they enter the CNS is an excellent concept and of proven efficacy when TRPV1 agonists are used. We propose a new approach involving allosteric modulation to impose an activity-dependent constraint within the context of inflammation and tissue damage that would alter the responsiveness of the channel in a way that an orthosteric vanilloid antagonist cannot achieve. We believe that the allosteric modulator approach has not been explored for this target. The main goal of this proposal is to identify additional, new, potent allosteric modulators of TRPV1 that can be used to investigate TRPV1 function. Our recent report provides evidence of proof of concept, but the compounds are just at the edge of utility in terms of potency. […] The question of whether they can be used as analgesic agents is complex, but if suitable compounds are identified then testing for analgesic properties will be conducted. NIH Chemical Genomics Center [NCGC] NIH Molecular Libraries Probe Centers Network [MLPCN] MLPCN Grant: MH089480-1A1 Assay Submitter (PI): Michael Iadarola, National Institute of Dental and Cranofacial Research
Upon TRPV1 activation in TRPV1 cells, the channel opens and extracellular cations flow through the channel into the cytosol. A calcium binding dye (Fluo-8) becomes fluorescent when bound to calcium. This dye is pre-loaded into cells and is used as a marker for calcium influx. The amount of accumulated calcium is precisely quantified using the FDSS kinetic reader and the calcium dye. For the HTS assay, freshly prepared cells are plated at a density of 2000/well in 3 ul medium in 1536-well plates and cultured overnight at 35.5C. Cells will be loaded with 1 ul of the homogeneous calcium dye (ABD Bioquest) at room temperature for 40 to 90 minutes. Plates will be loaded into the FDSS kinetic reader and a 1 sec / cycle for 10 second baseline signal will be measured. Compound library will then be added with a pintool at 23 nl and measured kinetically for 3 minutes. This portion of the read is considered the agonist portion of the screen. Following the 3 minutes of incubation, an on board pipettor will deliver 1 ul of capsaicin for a final concentration equal to the EC20. Signal will be measured kinetically for an additional 2 minutes. This portion of the read is considered the allosteric enhancer portion of the screen. The FDSS reader has a standard filter set capable of measuring calcium bound Fluo-8 (ex=480 and em=520 nm).

SMILES	activation
CC(C)CCN1CCC(C)(NC(=O)c2ccccc2)C1=O (stereo not drawn)	-3.6% (inactive)
O=S(=O)(Nc1ccc2nc(N3CCOCC3)sc2c1)c1ccccc1	-3.63% (inactive)
CC(C)c1ccc(S(=O)(=O)N2CCN(C(C)C(=O)NC3CCCC3)CC2)cc1 (stereo not drawn)	10.1% (inactive)
Cc1csc(NC(=O)C2CCN(S(=O)(=O)c3ccccc3)CC2)n1	0.443% (inactive)
C[C@H](NC(=O)c1[nH]cnc1C(=O)Nc1nccs1)c1ccccc1	3.08% (inactive)
O=C(Nc1cc(-c2ccccc2)nn1-c1ccccc1F)c1ccc([N+](=O)[O-])cc1	-1.91% (inactive)
Cc1cc2nc3c(=O)n(Cc4ccccc4)c(=O)[nH]c3nc2cc1N	90.7% (active)
COc1ccccc1-c1sc2ccccc2c1-c1ccc(Br)nc1	1.98% (inactive)
C/C(=N\NC(=S)Nc1ccc(C)cc1)c1cc2ccccc2o1	4.04% (inactive)
CCC(C)(C)c1ccc(OCC(=O)N(C)C)c(C(C)(C)CC)c1	81.1% (active)
CC(C)(C)c1ccc(NC(=O)NCc2ccco2)cc1	89.3% (active)
COc1ccc(NS(=O)(=O)c2cc(NC(=O)COc3ccccc3F)ccc2OC)cc1	0.255% (inactive)
Cc1c(/C=N\NC(=O)c2cc3ccccc3o2)c2ccccc2n1C	-1.62% (inactive)
O=C(NC1Cc2ccccc2C1)c1cc(COc2cccc(C(F)(F)F)c2)on1	3.63% (inactive)
Cc1cc(C)c(CN2CCN(C(=O)Cn3ccc(NC(=O)OCc4ccccc4)nc3=O)CC2)c(C)c1	1.97% (inactive)
O=C(/C=C/c1ccc(Cl)c([N+](=O)[O-])c1)c1cccnc1	-3.27% (inactive)
COc1ccc(CNC(=O)COc2ccccc2C(=O)c2cnn(-c3ccccc3)c2)cc1OC	11.4% (inactive)
O=C(Nc1cccc2cccnc12)C(F)(F)F	-6.93% (inactive)
Cc1ccc(C(=O)CN2C(=O)NC3(CCOc4ccccc43)C2=O)s1 (stereo not drawn)	-5.77% (inactive)
CN(CC(=O)Nc1ccc(Cl)cc1)C(=O)c1ccc(COc2ccccc2)cc1	3.35% (inactive)

SMILES	activation
COc1cc(/C=N/NC(=O)c2ccc(N3CCCC3=O)cc2)ccc1O	82.8% (active)
O=C(NC1CC1)c1ccc(-c2ccccc2)cc1	83% (active)
COc1cc(C(=O)NNC(=O)CN2C(=O)NC3(CCCC3)C2=O)cc(OC)c1OC	-0.801% (inactive)
COC(=O)[C@]1(C)CCC[C@@]2(C)C3CC[C@]4(OC(C)=O)C[C@@]3(CCC21)CC4=NO (stereo partly drawn)	19.3% (inactive)
COc1cccc(-n2c(SCC(=O)NC3CCS(=O)(=O)C3)nc3ccccc3c2=O)c1 (stereo not drawn)	-0.844% (inactive)
CCOC(=O)CSc1nc(N2CCOCC2)c2c(c1C#N)CC(C(C)C)OC2 (stereo not drawn)	17.3% (inactive)
COc1ccc(S(=O)(=O)N2CCOCC2)cc1NC(=O)CSc1cc(C)ccc1C	18.3% (inactive)
Cc1ccc2c(CN3CCN(S(=O)(=O)c4ccccc4C(F)(F)F)CC3)cc(=O)oc2c1	4.46% (inactive)
O=C(OCC(=O)N1CCN(C(=O)c2ccco2)CC1)c1ccc(Cl)c(Cl)c1	2.6% (inactive)
CN(CC(=O)NC1CCN(Cc2ccccc2)CC1)S(=O)(=O)c1ccc(Cl)s1	7.2% (inactive)
COc1ccc(OC)c(/C=C/C(=O)c2ccc3c(c2)OCO3)c1	25.2% (inactive)
CN(C)c1ccc(/C=C/C(=O)c2ccc(C(C)(C)C)cc2)cc1[N+](=O)[O-]	-0.491% (inactive)
Cc1nc(SCC(=O)NC2CCCCC2C)c(C#N)c(C)c1C (stereo not drawn)	11% (inactive)
S=C(NNC(=S)NC1CC2C=CC1C2)NC1CC2C=CC1C2 (stereo not drawn)	1.8% (inactive)
C=CCOc1ccc(/C=C/C(=O)OCC(=O)NC(C)c2ccc(F)cc2)cc1 (stereo not drawn)	0.454% (inactive)
O=C(CCc1ccccc1Cl)Nc1ccc(S(=O)(=O)Nc2nccs2)cc1	-1.57% (inactive)
CC(=O)Nc1ccc(S(=O)(=O)NC(C)C(=O)OCCOc2ccc(F)cc2)cc1 (stereo not drawn)	3.17% (inactive)
CN1CCN(c2ccc(NC(=O)c3cc(Cl)c4c(c3)OCCO4)cc2)CC1	-4.8% (inactive)
CN1CCN(S(=O)(=O)c2ccc(N3CCN(c4ccccc4O)CC3)c([N+](=O)[O-])c2)CC1	4.24% (inactive)
O=C(COC(=O)CCCN1C(=O)c2cccc3cccc(c23)C1=O)NC1CCS(=O)(=O)C1 (stereo not drawn)	-0.543% (inactive)

SMILES	activation
CCN(CC(=O)Nc1ccccc1C(F)(F)F)C(=O)C1CCN(C(=O)Nc2ccccc2)CC1	1.3% (inactive)
CCn1c(=O)c(=O)n(CC)c2cc(N3CCCCC3)c(NC(=O)c3ccc(Cl)cc3)cc21	-4.74% (inactive)
CC(C(=O)Nc1ccc(S(=O)(=O)N2CCCC2)cc1)N(C)Cc1ccc(F)cc1 (stereo not drawn)	17.2% (inactive)
COc1ccc(NC(=O)COC(=O)c2n[nH]c3ccccc23)c(OC)c1	2.58% (inactive)
CN(CC(=O)Nc1ccc(Cl)c(C(F)(F)F)c1)C(=O)CCC(=O)c1ccccc1	17.3% (inactive)
CCOc1ccc(CCNC(=O)COC(=O)c2c(OC)cccc2OC)cc1OCC	-2.55% (inactive)
CN(C(=O)CSc1nnc(-c2ccc(C(C)(C)C)cc2)n1C)C1CCS(=O)(=O)C1 (stereo not drawn)	1.75% (inactive)
COc1ccc(S(=O)(=O)N2CCOCC2)cc1NC(=O)Cc1coc2cc(C)ccc12	-0.0282% (inactive)
Cc1ccc(S(=O)(=O)NCCC(c2ccccc2)c2ccccc2)cc1C(=O)O	-2.84% (inactive)
Cc1ccc(C(=O)OCC(=O)Nc2ccc(Cl)cn2)cc1S(=O)(=O)N1CCOCC1	7.43% (inactive)
O=C(CSc1ccccc1)Nc1cccc(S(=O)(=O)N2CCCCC2)c1	21.4% (inactive)
COC(=O)c1ccc(CSc2ccc(S(=O)(=O)N3CCCCC3)cn2)cc1	6.26% (inactive)
O=S(=O)(c1cccs1)N1CCN(CCOc2ccccc2)CC1	10.7% (inactive)
NC(=O)NC(CC(=O)NNC(=O)c1ccccn1)c1ccc(Cl)cc1 (stereo not drawn)	0.614% (inactive)
CCOc1ccc(NC(=O)COC(=O)C2CCC(=O)N2)c([N+](=O)[O-])c1 (stereo not drawn)	2.66% (inactive)
Cc1sc2ncnc(N3CCC(C(=O)Nc4ccc(F)cc4Cl)CC3)c2c1C	1.84% (inactive)
Cc1cccn2c(=O)c3cc(C(=O)NCC4CCCO4)c(=N)n(Cc4ccc(F)cc4)c3nc12 (stereo not drawn)	84.1% (active)
Cc1ccc(S(=O)(=O)NCCC(=O)NCc2ccc(Cl)cc2)cc1C	21.8% (inactive)
